About 83,000 compounds went through this panel and 20% of them were active in at least one assay; those are over-represented in the sample as a whole.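 Note: values are percent growth. 100 is the growth of untreated cells, values between 100 and 0 indicate rising inhibition; between -100 and 0 indicates cell death.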 Active and inactive are the calls of the source. Rule for the calls: active = growth percent below 10; inactive = the rest.
test system: BT-549 breast; experiment: NCI-60 one-dose screen, 48 h (100 = growth as untreated, 0 = no growth, -100 = all killed); settings: 10 µM unless noted

Row | Structure (SMILES) | growth
1 | Cc1ccc(Nc2nc(N)c3ccccc3n2)cc1Cl | 85.8% (inactive)
2 | C#CCn1cc(C=C2C(=O)NC(=O)NC2=O)c2cc(Cl)ccc21 | 64.6% (inactive)
3 | Cc1nc(Nc2ccccn2)sc1C(=O)/C=C/c1ccc(Cl)cc1 | 19% (inactive)
4 | COc1ccc2sc(N(Cc3cccnc3)C(=O)c3ccc(C#N)cc3)nc2c1 | 92.1% (inactive)
5 | COc1cccc(C2=NN3C(C2)c2ccccc2OC3c2ccc(/C=C3\SC(=O)NC3=O)cc2)c1 (stereo not drawn) | 97.1% (inactive)
6 | COc1ccccc1N1C(=N)S/C(=C\c2ccc(OCc3ccccc3F)cc2)C1=O | 97.4% (inactive)
7 | COc1cc2cc3c(=O)n4c(cc5cc(OC)ncc54)c(=O)n3c2cn1 | 106% (inactive)
8 | COc1ccc(/C=C2\NC(=O)NC2=O)cc1O | 94.1% (inactive)
9 | CN(C)c1ccc(/C=C/c2ccnc3c(O)cccc23)cc1 | 17.8% (inactive)

test system: MDA-MB-435 melanoma; experiment: as above; settings: 10 µM unless noted

Row | Structure (SMILES) | growth
10 | COc1c(B(O)O)cccc1-c1nc2ccc3[nH]ncc3c2c2c1C1CCC2C1 (stereo not drawn) | 65.8% (inactive)
11 | O=C(Nc1ccc(Cl)cc1F)c1cc(F)ccc1O | 0.146% (active)
12 | O=c1oc2ccc(I)cc2c(=O)n1-c1ccc(I)cc1F | -4.7% (active)
13 | NCCNc1nc2ccc(F)cc2c2c(=O)c3cc(F)ccc3sc12 | 13.4% (inactive)
14 | O=C(Nc1ccc(Br)cc1F)c1cc(F)ccc1O | -1.29% (active)
15 | Cc1ccc(Nc2nc(N)c3ccccc3n2)cc1Cl | 92.1% (inactive)
16 | O=C1c2cc(I)ccc2Oc2cc([N+](=O)[O-])ccc2N1c1ccc(Cl)cc1F | 60.4% (inactive)
17 | CC1=C(C(=O)OCC2CCN(C(=O)OC(C)(C)C)CC2)[C@H](c2cccc(Br)c2)C2=C(CC(C)(C)CC2=O)N1 | 24.9% (inactive)
18 | O=C(c1ccccc1)N(C(=S)NCCc1ccc(Cl)cc1)c1ccc(Cl)cc1 | 37.9% (inactive)
19 | C#CCn1cc(C=C2C(=O)NC(=O)NC2=O)c2cc(Cl)ccc21 | 88.3% (inactive)
20 | O=c1oc2ccc(Br)cc2c(=O)n1-c1ccc(F)cc1F | 2.57% (active)
21 | O=C(Nc1ccc(Br)cc1F)c1cc(I)ccc1O | 4.78% (active)
22 | O=c1oc2ccc(Cl)cc2c(=O)n1-c1cc(C(F)(F)F)cc(C(F)(F)F)c1 | -4.47% (active)
23 | O=c1oc2ccc(Br)cc2c(=O)n1-c1ccc(I)cc1F | -1.76% (active)
24 | O=c1oc2ccc(-c3ccc(F)cc3F)cc2c(=O)n1-c1cccc(C(F)(F)F)c1 | 5.25% (active)
25 | O=c1oc2ccc(F)cc2c(=O)n1-c1ccc(Br)cc1F | 0.521% (active)
26 | O=c1oc2ccc(I)cc2c(=O)n1-c1ccc(Br)cc1F | -3.14% (active)
27 | Cc1nc(Nc2ccccn2)sc1C(=O)/C=C/c1ccc(Cl)cc1 | -28.8% (active)
28 | Nc1cccc(Nc2cc(S(=O)(=O)O)c(N)c3c2C(=O)c2ccccc2C3=O)c1 | 109% (inactive)
29 | COc1ccc2sc(N(Cc3cccnc3)C(=O)c3ccc(C#N)cc3)nc2c1 | 66.5% (inactive)

Row | Structure (SMILES) | growth
30 | COc1cccc(C2=NN3C(C2)c2ccccc2OC3c2ccc(/C=C3\SC(=O)NC3=O)cc2)c1 (stereo not drawn) | 105% (inactive)
31 | O=C1c2cc(Br)ccc2Oc2cc([N+](=O)[O-])ccc2N1c1ccc(I)cc1F | 102% (inactive)
32 | O=c1oc2ccc(Cl)cc2c(=O)n1-c1ccc(Cl)cc1F | -5.48% (active)
33 | COc1ccc(C2C3=C(COC3=O)N(CCO)c3cc4c(cc32)OCCO4)cc1 (stereo not drawn) | 1.1% (active)
34 | CC[C@]1(O)C[C@@H]2CN(CCc3c([nH]c4ccccc34)[C@@](C(=O)OC)(c3cc4c(cc3OC)N(C)[C@H]3[C@@](O)(C(=O)OC)[C@H](OC(=O)CCCBr)[C@]5(CC)C=CCN6CC[C@]43[C@@H]65)C2)C1 | -36% (active)
35 | O=C1c2cc(Cl)ccc2Oc2cc([N+](=O)[O-])ccc2N1c1ccc(F)cc1F | 93.4% (inactive)
36 | COc1ccccc1N1C(=N)S/C(=C\c2ccc(OCc3ccccc3F)cc2)C1=O | 90.4% (inactive)
37 | CC[C@]1(O)C[C@@H]2CN(CCc3c([nH]c4ccccc34)[C@@](C(=O)OC)(c3cc4c(cc3OC)N(C)[C@H]3[C@@](O)(C(=O)OC)[C@H](OC(C)=O)[C@]5(CC)C=CCN6CC[C@]43[C@@H]65)C2)C1 | -38% (active)
38 | O=c1c2cc(F)ccc2sc2c(NCCCNCCO)nc3ccc(Cl)cc3c12 | 40.1% (inactive)
39 | COc1cc2cc3c(=O)n4c(cc5cc(OC)ncc54)c(=O)n3c2cn1 | 110% (inactive)
40 | Nc1ccc(-c2nn3c(CCC(=O)c4nc5ncccc5[nH]4)nnc3s2)c(O)c1 | 97.2% (inactive)
41 | O=c1oc2ccc(Br)cc2c(=O)n1-c1ccc(Cl)cc1F | -8.83% (active)
42 | COc1ccc(/C=C2\NC(=O)NC2=O)cc1O | 94.7% (inactive)
43 | CN(C)c1ccc(/C=C/c2ccnc3c(O)cccc23)cc1 | 18.6% (inactive)
44 | O=C(c1ccccc1)N(C(=S)NCCc1ccc(Cl)cc1)c1ccccc1 | 84% (inactive)
45 | O=c1oc2ccc(Cl)cc2c(=O)n1-c1ccc(F)cc1F | 3.09% (active)
46 | CC(C)C[C@H](C(=O)N[C@@H](C)C(N)=O)N1CC=CCN(O)S1(=O)=O | 119% [5 µM] (inactive)
47 | O=C(Nc1ccc(Cl)cc1F)c1cc(I)ccc1O | 18.5% (inactive)
48 | O=C(CCc1nnc2sc(Cc3ccccc3Cl)nn12)c1nc2ncccc2[nH]1 | 102% (inactive)

From PubChem BioAssay (NCI)
